Many of the other results were omitted from the sample, so hits are more common in it than they were.
Pf Dd2 inh – inhibitors of Plasmodium falciparum Dd2 growth | P. falciparum Dd2 growth, SYBR Green, 72 h | Potency, µM (top dose mostly 28.9 µM), actives largely listed as inhibitors | actives 4.3% (n = 120,000) | AID 1347417; active = well fitted inhibition curve with a large enough effect; also: nearly all actives have a fitted effect of over 65% in size
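Readout: SYBR Green fluorescence, 485 nm excitation, 535 nm emission, after ~16 h lysis at 37C. Before that, Dd2-infected red cells (2.5% hematocrit) grew 72 h with compound, 29 uM top final concentration.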
Numbers stand for hits; [ ] = another dose, or the depositor's remark.

How did NC(=O)[C@@H]1CCCN1C(=O)c1ccc2oc(-c3cccc(F)c3)nc2c1 do in these assays?
Pf Dd2 inh: inactive

Results for c1cc(-c2nc3c(c(NCc4cn5c(n4)SCC5)n2)CCNCC3)ccn1 ?
Pf Dd2 inh: inactive

Results for COc1cc2c(cc1OC)C(COc1cc(C)cc(C)c1)N(C(=O)c1ccc(S(=O)(=O)N3CCCC3)cc1)CC2 (stereo not drawn) ?
Pf Dd2 inh: 3.16µM

What do the screens show for `Cc1csc(NC(=O)c2nc3c(o2)CCN(Cc2ccccc2)CC3)n1`?
Pf Dd2 inh: inactive

Results for O=C(Nc1cc(Cl)ccc1Cl)c1cc2nc(-c3ccc4c(c3)OCO4)cc(C(F)(F)F)n2n1 ?
Pf Dd2 inh: inactive

What do the screens show for `O=C(Nc1ccc(S(=O)(=O)N2CCC(c3nc4ccccc4s3)CC2)cc1)c1ccc(F)cc1`?
Pf Dd2 inh: inactive

Results for CCc1ccc2oc(-c3cccc(NC(=O)COc4ccccc4Cl)c3)nc2c1 ?
Pf Dd2 inh: inactive

What do the screens show for `CCN(Cc1c(C)nn(CC)c1C)C(=O)Cn1nc2n(c1=O)CCC(N)CC2` (stereo not drawn)?
Pf Dd2 inh: inactive

What do the screens show for `CCOc1ccc(N(CC)S(=O)(=O)N2CCCC(C(=O)Nc3cc(Cl)ccc3OC)C2)cc1` (stereo not drawn)?
Pf Dd2 inh: 10µM

Results for COc1ccc(CN2CC[C@H]3COC(=O)N3c3ccccc3C2)cc1 ?
Pf Dd2 inh: inactive

What do the screens show for `O=C1CN(C(=O)c2cccc(-n3cnnc3)c2)CCN1Cc1cccc(F)c1`?
Pf Dd2 inh: inactive

How did Cc1oc2c(c1C(=O)N1CCOCC1)CN(Cc1cccnc1)CC2 do in these assays?
Pf Dd2 inh: inactive

How did CN1CCN(C(=O)c2cccc3nccnc23)CC12CCNCC2 do in these assays?
Pf Dd2 inh: inactive

Results for Cc1nn(CC(=O)NCc2ccco2)c(=O)c2nn(-c3ccccc3)c(C)c12 ?
Pf Dd2 inh: inactive

How did CSc1cccc(NC(=O)c2ccc3c(c2)c(C)c(C)n3Cc2ccc(F)cc2)c1 do in these assays?
Pf Dd2 inh: 10µM

Results for Cc1ccc2c(CN3CCN(Cc4ccccc4Cl)CC3)cc(=O)oc2c1 ?
Pf Dd2 inh: inactive

Results for CCOc1ccc(N2CC(c3nc4ccccc4n3CCOc3ccccc3OC)CC2=O)cc1 (stereo not drawn) ?
Pf Dd2 inh: 13µM

What do the screens show for `CC1=C(C(=O)Nc2cccnc2)C(c2ccccc2Cl)n2nc(-c3ccccc3)nc2N1` (stereo not drawn)?
Pf Dd2 inh: inactive

How did Cc1oc(-c2cccc(C(F)(F)F)c2)nc1CN(C)Cc1ccon1 do in these assays?
Pf Dd2 inh: inactive

How did Cc1ccc(-n2ncc3c(Nc4ccc(Oc5ccccc5)cc4)ncnc32)c(C)c1 do in these assays?
Pf Dd2 inh: inactive

What do the screens show for `Cc1cnn(CCC(=O)N2C[C@@H](COc3ccccc3)[C@H](C(N)=O)C2)c1`?
Pf Dd2 inh: inactive

How did Cn1cnc(S(=O)(=O)NCC(=O)N2CCCCCNC(=O)CC2c2ccccc2)c1 (stereo not drawn) do in these assays?
Pf Dd2 inh: inactive

How did O=C(c1ccc(F)cc1)n1nc(-c2ccccc2)nc1NCc1ccc(F)cc1 do in these assays?
Pf Dd2 inh: inactive

Results for O=C(Nc1cc(Cl)ccc1O)c1cc2nc(-c3ccc4c(c3)OCO4)cc(C(F)(F)F)n2n1 ?
Pf Dd2 inh: 1.6µM

What do the screens show for `COc1cccc(NC(=O)Cn2c(C)cc3nc4n(c(=O)c32)CCCC4)c1`?
Pf Dd2 inh: inactive

What do the screens show for `CCn1cc(CN2CCC(N3C(=O)C4(CCCCC4)C3c3ccncc3)CC2)cn1` (stereo not drawn)?
Pf Dd2 inh: inactive

Results for COCCN1CC(CO)C2(CCN(C(=O)Cc3ccccc3)CC2)C1 (stereo not drawn) ?
Pf Dd2 inh: inactive

What do the screens show for `CN(C)c1ccc(CN2CC[C@H](c3nnc(-c4ccco4)o3)C2)cc1`?
Pf Dd2 inh: inactive

How did COc1cc2nc(Nc3ccc(F)cc3)nc(N)c2cc1OC do in these assays?
Pf Dd2 inh: 2.51µM

How did COC[C@@H]1CN(c2ncccn2)C[C@H]1C(=O)NCc1ccccc1OC do in these assays?
Pf Dd2 inh: inactive

Results for CCCN1C(=O)c2[nH]nc(-c3ccccc3O)c2C1c1ccc(OCc2ccccc2)c(OCC)c1 (stereo not drawn) ?
Pf Dd2 inh: 11µM

How did O=C(NCCc1noc(C2CC2)n1)c1n[nH]c2ccccc12 do in these assays?
Pf Dd2 inh: inactive

What do the screens show for `O=C(NCCc1ccc(Cl)cc1)c1ccc2c(c1)N(Cc1ccc(Cl)cc1)C(=O)CS2`?
Pf Dd2 inh: inactive

What do the screens show for `O=c1c2nc(-c3ccsc3)ccc2ncn1Cc1ccccn1`?
Pf Dd2 inh: inactive

Results for CC(C)NS(=O)(=O)c1cc(C(=O)O)cc(-c2cccc3c2OCC3)c1 ?
Pf Dd2 inh: inactive

What do the screens show for `COc1ccc(S(=O)(=O)N2CCC(Oc3cccc(C(F)(F)F)c3)CC2)cc1OC`?
Pf Dd2 inh: inactive

What do the screens show for `COc1ccccc1CNC(=O)c1cc2c(s1)-c1ccccc1OC2`?
Pf Dd2 inh: inactive[0.594 µM]

What do the screens show for `Cc1nc(CN2C(=O)OC3(CCN(C(=O)CCc4ccccn4)CC3)C2(C)c2ccccc2)cs1` (stereo not drawn)?
Pf Dd2 inh: inactive

Results for COc1ccc(C)cc1NC(=O)CC1NCCNC1=O (stereo not drawn) ?
Pf Dd2 inh: inactive

What do the screens show for `CCCN(CCC)C(=O)c1c[nH]c2ccc(S(=O)(=O)Nc3cc(C)cc(C)c3)cc2c1=O`?
Pf Dd2 inh: inactive

Results for COc1ccc2c(CNCc3ccc(C)o3)c(C(=O)O)n(Cc3ccccc3C)c2c1 ?
Pf Dd2 inh: inactive

What do the screens show for `CCCn1cc(S(=O)(=O)c2ccc(CC)cc2)c(=O)c2cc(F)c(N3CCN(C)CC3)cc21`?
Pf Dd2 inh: 7.1µM

How did CCc1nc2c(=O)n(CC(=O)NCc3ccccc3OC)nc(C)c2s1 do in these assays?
Pf Dd2 inh: inactive

What do the screens show for `CN(Cc1nc2ccccc2n1C)C(=O)C1CC2(CCNCC2)CN1C` (stereo not drawn)?
Pf Dd2 inh: inactive

What do the screens show for `Cc1oc2ccc(O)c(CN(C)Cc3ccccc3)c2c1C(=O)Nc1ccccc1`?
Pf Dd2 inh: 1.1µM

How did C[S+](=O)([O-])N1Cc2ccccc2CC2(CCCN(Cc3ccncc3)C2)C1 (stereo not drawn) do in these assays?
Pf Dd2 inh: inactive

What do the screens show for `O=C(CC1N=C2c3ccccc3N=C(SCc3cccc(F)c3)N2C1=O)NCc1cccs1` (stereo not drawn)?
Pf Dd2 inh: inactive

What do the screens show for `CCc1c(C)c2ccc3c(c2oc1=O)CN(Cc1ccccc1)CO3`?
Pf Dd2 inh: 1µM

How did Cc1cc(C)nc(N2CC3CCC(C2)N3CC(F)(F)F)c1 do in these assays?
Pf Dd2 inh: inactive

How did CN(C1CCCCC1)S(=O)(=O)c1ccc2c(c1)c(=O)c(C(=O)NCc1ccc(F)cc1)cn2C do in these assays?
Pf Dd2 inh: inactive

Results for COc1ccc(CN2CCCCCNC(=O)CC2c2ccccc2)cc1Cn1ccnc1 (stereo not drawn) ?
Pf Dd2 inh: 2µM

How did Cc1c(C)n(Cc2ccccc2)c2ccc(C(=O)NCc3ccccc3F)cc12 do in these assays?
Pf Dd2 inh: inactive

How did CNC(=O)[C@@H]1CN(C(=O)c2cc3ccccc3[nH]2)C[C@H]1COC do in these assays?
Pf Dd2 inh: inactive

Results for Cn1cc2c3c(cccc31)CN(C(=O)c1ccc(F)c(Cl)c1)CC2 ?
Pf Dd2 inh: inactive

High-throughput results as filed in PubChem BioAssay.
